# Hits are enriched below; roughly 3.1% of the tested compounds scored in any of these assays.
# GDH-TPI counter-1: GDH-TPI coupling enzyme inhibitors, primary screen, artefact control for M. tuberculosis FBA inhibitor project, biochemical, absorbance, full deck; inhibition, % at 4.8 µM; AID 588335, 2011; GDH-TPI coupled enzyme counterscreen, NADH absorbance; 360,000 tested, 1.2% active; in the data active = inhibition above about 30%;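 also: 0% = DMSO wells and 100% = wells lacking the enzyme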
# Mtb BioA inh: M. tuberculosis BioA enzyme inhibitors, primary screen, biochemical, plate reader, single point, HTS | 360,000 tested, 0.096% active | inhibition, % at 9.99 µM | purified M. tuberculosis BioA enzyme | 7,8-diaminopelargonic acid synthase BioA (Mycobacterium tuberculosis); in the data active = inhibition above about 40%
# SARS 3CLpro inh: SARS-CoV 3CLpro protease inhibitors, primary screen, biochemical, quenched FRET; AID 1706, 2009; inhibition, % at 6 µM; recombinant SARS-CoV 3CLpro, quenched FRET peptide cleavage; 290,000 tested, 0.14% active; in the data active = inhibition above about 12%
# FBA Mtb inh: Mtb FBA enzyme inhibitors, primary screen, biochemical, fluorescence, strain H37Rv; Fructose-bisphosphate aldolase (Mycobacterium tuberculosis (strain ATCC 25618 / H37Rv)), …; purified M. tuberculosis FBA, fluorescence read-out; inhibition, % at 1 µM; 360,000 tested, 2.3% active;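 also: 0% = vehicle and 100% = reference inhibitor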
# Target sequence (P9WQA3 whole entry, looked up): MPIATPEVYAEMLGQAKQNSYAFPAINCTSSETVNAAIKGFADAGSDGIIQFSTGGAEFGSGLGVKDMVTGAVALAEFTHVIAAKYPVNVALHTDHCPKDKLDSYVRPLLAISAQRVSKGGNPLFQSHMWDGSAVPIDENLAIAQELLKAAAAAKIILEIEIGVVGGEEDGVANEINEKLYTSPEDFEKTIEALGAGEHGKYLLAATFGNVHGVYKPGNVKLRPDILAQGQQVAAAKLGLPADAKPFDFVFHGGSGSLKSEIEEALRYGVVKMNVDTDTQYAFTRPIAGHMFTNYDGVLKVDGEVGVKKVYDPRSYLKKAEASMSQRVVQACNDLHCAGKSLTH
# FadD28 FP inh: inhibitors of FadD28 bisubstrate probe binding, primary screen, biochemical, fluorescence polarization, single point. 360,000 tested, 0.22% active. Mycobacterium tuberculosis FadD28 fatty-acid-AMP ligase. inhibition, % at 12.5 µM; in the data active = inhibition above about 8.5%, passing the limit was not always enough
# Mtb FBA confirm: M. tuberculosis aldolase blockers, biochemical, fluorescence, strain H37Rv, confirmation. purified M. tuberculosis FBA, fluorescence read-out. shares compounds with FBA Mtb inh. AID 651616, 2012. inhibition, % at 1 µM. 5,600 tested, 78% active;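 also: 0% = vehicle wells and 100% = reference inhibitor wells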
# GDH-TPI counter-2: GDH-TPI coupling enzyme inhibitors, artefact control for M. tuberculosis FBA inhibitor project, biochemical, fluorescence, high throughput. shares compounds with FBA Mtb inh. GDH-TPI coupled enzyme counterscreen. inhibition, % at 1 µM. 5,600 tested, 81% active. AID 652141, 2013; in the data active = inhibition above about 10%
# The depositor's hits bear a star; . = no result given; + = active, no number. Rule as the data show it, unless noted: active = inhibition above about 27%; inactive = the rest.
SMILES,GDH-TPI counter-1,Mtb BioA inh,SARS 3CLpro inh,FBA Mtb inh,FadD28 FP inh,Mtb FBA confirm,GDH-TPI counter-2
Cc1cccc(S(=O)(=O)N2C[C@@H](O)COC[C@@H]3O[C@H](CC(=O)NCc4ccncn4)CC[C@H]32)c1,.,1,.,.,.,.,.
CCOC(=O)N1CCC2(CC1)CC(=O)c1c(ccc3oc(C(=O)O)c(C)c13)O2,27,.,2,82*,-2,33*,30*
CC(C)NC(=O)N(C)C[C@@H]1Oc2cc(C#CCN(C)C)ccc2S(=O)(=O)N([C@@H](C)CO)C[C@H]1C,.,-2,.,.,.,.,.
CCCCS(=O)(=O)Nc1ccc2ncn(C)c(=O)c2c1,1,0,-1,35*,-4,-3,-5
CCOc1ccccc1Oc1c(C)oc2cc(OC(=O)c3ccco3)ccc2c1=O,12,0,-5,17,-3,.,.
Cc1cc(N2CCOCC2)nc2cc(O)ccc12,14,-1,-2,32*,1,87*,70*
COC(=O)c1[nH]c2ccc(Cl)cc2c1NC(=O)Oc1ccccc1,8,0,-1,66*,-1,9,-4
COC(=O)c1[nH]c2ccc(Cl)cc2c1NC(=O)C1CC1,17,0,-1,27,-1,.,.
CC(Oc1ccc2c3c(c(=O)oc2c1)CCCC3)C(=O)NCCN1CCOCC1 (configuration not stated),12,1,-5,51*,-2,76*,61*
CCOc1ccc2[nH]c3c(NCCO)ncnc3c2c1,1,.,0,78*,-2,45*,43*
CCN1CCCC1Cn1cnc2c([nH]c3ccc(OC)cc32)c1=O (configuration not stated),-1,-1,0,57*,-3,157*,125*
CN(C)CC(=O)Nc1ccc2c(c1)[C@@H]1C[C@H](CC(=O)NCc3cc(F)ccc3F)O[C@@H](CO)[C@@H]1O2,.,0,.,.,.,.,.
CN(CCNC(=O)c1c[nH]c2c1ccc1ccccc12)CCNC(=O)c1c[nH]c2c1ccc1ccccc12,22,.,.,30*,-12,193*,173*
C[C@@H]1CN([C@@H](C)CO)C(=O)c2cccc(NC(=O)c3nc4ccccc4s3)c2O[C@H]1CN(C)Cc1ccc(C(=O)Nc2ccccc2N)cc1,.,3,.,.,.,.,.
O=C(/C=C/c1cc(Br)ccc1F)Nc1cccnc1,12,32,-2,3,-3,.,.
COc1ccc2cc(-c3ccon3)ccc2c1,6,3,-2,34*,-2,105*,99*
Cc1cc(=O)oc2c(C)c(OCC(=O)N3CCC(C(=O)O)CC3)ccc12,17,0,1,49*,-1,18,15*
CC(OC(=O)c1ccccc1NCCO)C(=O)NCC(=O)Nc1ccc(F)c(F)c1F (configuration not stated),0,2,2,91*,-3,128*,97*
CCCc1cc(=O)oc2cc(C)cc(OCC(=O)NCc3cccnc3)c12,1,4,0,76*,-4,+,+
COc1ccc(CNC(=O)C2(C)Cc3c(-c4ccc5c(c4)OCO5)ccnc3O2)cc1OC (configuration not stated),4,2,.,33*,-4,114*,84*
COc1cc2[nH]c3c(N4CCN(c5ccccn5)CC4)ncnc3c2cc1OC,0,1,-8,29*,9.1*,-5,-7
ClC1(Cl)CC1CSc1nc2ccccc2[nH]1 (configuration not stated),0,.,7,33*,-3,88*,85*
COc1cccc(C(O)c2ncc(-c3cccc4ccccc34)[nH]2)c1 (configuration not stated),-12,2,.,48*,-5,56*,47*
Cc1cccn2c(=O)c3cc(C(=O)O)n(C)c3nc12,25,.,3,81*,-1,80*,58*

# Source: PubChem BioAssay (several laboratories)
